Measured values reported in ChEMBL document CHEMBL4513216, “Probing the Open Global Health Chemical Diversity Library for Multistage-Active Starting Points for Next-Generation Antimalarials” (ACS Infect Dis, 2020).
Out of some 65,000 compounds screened, about 2,100 (3.2%) showed an effect of 50% or more. The median lay at about -52%. This excerpt belongs to a sample that is enriched for strong results.

Tested on: Plasmodium falciparum
Assay: Screen against P. falciparum Asexual Blood Stage (ABS), at 5uM
Type: functional, Dd2
Conditions: tested at 5 uM

SMILES	INHIBITION
COCC1Cn2nnc(-c3cnn(C)c3)c2CN1Cc1ccoc1 (configuration not stated)	28.8%
Cc1cccc(C(=O)N2CCO[C@H]3[C@H](OCCN(C)C)CC[C@@H]32)n1	-57.1%
Cc1cc(C2CCCN(CCc3ccc4c(c3)CCO4)C2)n[nH]1 (configuration not stated)	-25.4%
COCCN(C/C=C/c1ccccc1)Cc1nccs1	-7.08%
CC1CCCN1C1CCN(C(=O)c2cccc(F)c2)CC1 (configuration not stated)	-14.6%
CCCc1nc(N2CCCN(c3ccncc3)CC2)c2cnn(C)c2n1	65%
COCCN1CCC(NC(=O)NCC2(c3cccc(F)c3)CC2)C1 (configuration not stated)	-77.2%
CC(c1ccc(Cl)cc1)N1CCN(CCS(C)(=O)=O)CC1 (configuration not stated)	-38.8%
Cc1csc2c(C3CCCN(C(=O)CCn4ccnc4)C3)nc(C)n12 (configuration not stated)	-97.3%
CS(=O)(=O)NC[C@]12COC[C@H]1CN(CCc1ccccc1)C2	-29.9%
Cc1oc(-c2ccsc2)nc1CN1CCCC(c2ccnn2C)C1 (configuration not stated)	-72.5%
Cn1ccnc1CN1CCC(F)(F)C2(CCN(c3cnccn3)C2)C1 (configuration not stated)	-1.72%
c1coc(CN2CCC3(CCOCC3COCC3CC3)CC2)c1 (configuration not stated)	62.3%
O=C(NCC1CC1)[C@@H]1CCO[C@@H]2CCN(Cc3ccsc3)C[C@H]21	50.9%
Cc1cccc(CN2CCC3(CC(C(=O)NCC(C)C)=NO3)C2)c1 (configuration not stated)	-93.1%
Cc1c(CN2CCCC2(C)C(=O)N2CCOCC2)cnn1C (configuration not stated)	-23.9%
Cc1nc(CNC(=O)Nc2ccc3c(c2)CCCC(=O)N3)sc1C	-39.6%
O=C1CCCCCN1Cc1ncnn1Cc1c(F)cccc1Cl	-29.5%
CN(C)CC1CSCCCN1C(=O)c1ccc(-c2ccccc2)cc1 (configuration not stated)	6.37%
NC(=O)CCNC(=O)NCC1(c2ccccc2Cl)CCC1	-18.5%
CN(Cc1cccnc1)[C@@H]1CN(c2ccccn2)[C@@H]2CCCO[C@H]12	-39.4%
O=C(NCC1CC1)Nc1ccc(OCC(F)(F)F)nc1	52.7%
Fc1cccc(CN2C[C@@H]3COC[C@]3(COCc3ccncc3)C2)c1	-28.5%

SMILES	INHIBITION
CCS(=O)(=O)N1Cc2ccccc2CC1C(=O)OCc1cc(C)no1 (configuration not stated)	-132%
CC(C(=O)NCc1ccco1)N1CCN(Cc2nccn2C)CC1 (configuration not stated)	-35.6%
Cn1ccnc1NC[C@@H]1CCC[C@@H]2CN(CC3CC3)C[C@@H]21	-46.7%
O=C(NCc1cc[nH]n1)NCC(c1ccc(F)cc1)N1CCOCC1 (configuration not stated)	-39%
CC(C)(O)CN1CCN(C(=O)c2cnn(-c3ccccc3F)c2)CC1	-73.1%
NC(CC1CCCC1)c1ccccc1 (configuration not stated)	66.7%
O=C1COC2(CCN(CC3CC3)CC2)CN1c1ccsc1	-43%
Cn1ccnc1Sc1ccc(N)cn1	-78.1%
COc1ccc2[nH]c3c(c2c1)CN(c1cc(NCCO)nc(N)n1)CC3	-52.4%
Nc1ccnc(-c2cc(NC3CCNCC3)nc3[nH]ccc23)c1	-29.8%
Cn1cc(-c2nc(CN3CCN(CCO)CC3)cs2)cn1	-59.9%
CCC(=O)N1CCCN(Cn2nc(C)c(Br)c2C)CC1	-101%
CCSC1=Nc2c(cnn2-c2ccc(Cl)cc2)C2=NCCCN12	67.3%
CC(C)c1cnc(CN(C)C2CCN(CCc3cnn(C)c3)C2)o1 (configuration not stated)	-112%
COc1ccc(-n2cnnc2SCC(=O)N(C)C(C)C)cn1	-60.2%
Cc1cccc(C(=O)N2CCC3(CC2)CC(c2cnn(C)c2)CO3)c1 (configuration not stated)	-85.1%
COCCNc1cccc(C2CCCN2)n1 (configuration not stated)	-86.4%
CN(Cc1cnn(C)c1)C1CCCN(Cc2noc(C3CC3)n2)C1 (configuration not stated)	-39.7%
CCCn1cc(NC(=O)c2ccc(S(=O)(=O)CC)cc2)ccc1=O	-1.56%
OC(CNC1CCOCC1)c1ccc(Cl)c(F)c1 (configuration not stated)	50.9%
O=c1occ(CN2CCSCC2)c(O)c1CN1CCCC1	-7.27%
Cc1ncc(CN2CCC(CNS(=O)(=O)C3CC3)C2)cn1 (configuration not stated)	-131%
O=C(CCN1C[C@H]2CC[C@@H]1C2)N1CCN(c2cccc(Cl)c2)C(=O)C1	-40%

SMILES	INHIBITION
CC(C)CN1C(=O)CCC12CCC(NC(=O)NCc1cccnc1)CC2 (configuration not stated)	-167%
Cc1nc(CN2CC[C@@H]3[C@@H](CCC(=O)N3CCc3c[nH]cn3)C2)co1	-58.8%
COc1cccc(C2(C(=O)NC3CCc4nccn4C3)CCCC2)c1 (configuration not stated)	53.3%
NC(=O)c1cc2c(nc1Oc1cccc(CN3CCCC3)c1F)CCC2	-10.3%
CCn1ccnc1CN1CCN(C(C)C(=O)NC2CCCC2)CC1 (configuration not stated)	51%
CNc1nc(C2CCCN2C(C)=O)nc2c1CN(C1CCCC1)CC2 (configuration not stated)	-71.7%
COCCCC1CCCCN1S(=O)(=O)c1cccc(C#N)c1 (configuration not stated)	-16.1%
Cn1ccnc1C(=O)N1CCC2(CCCN2CC2CC2)CC1	-104%
Cc1cc(C(=O)N2CCN(c3nc4c(C(C)C)cccc4s3)CC2)on1	35.8%
O=C1NCC2CN(Cc3ccccc3OCc3ccccn3)CCN12 (configuration not stated)	-16.2%
CCN1C[C@H]2[C@@H](C1)N(S(=O)(=O)c1ccccc1)CC[C@H]2OC	62.8%
CCCc1nc(C(C)(C)NC(=O)C2CC(=O)N(CC)C2)no1 (configuration not stated)	-33.1%
Cc1ncc(CN(C)CC(O)c2ccc(OC(F)(F)F)cc2)s1 (configuration not stated)	64%
Cc1nccn1-c1ccc(N2CCC(N[C@H](C)C(C)C)CC2)cc1	-49.6%
O=C(c1cscn1)N1CCC2(CCCN(CCOc3ccccc3)C2)C1 (configuration not stated)	53.5%
COc1ccc(C(NCc2cccc(C#N)c2)C(C)C)cc1 (configuration not stated)	-11.2%
CCOc1ccc(CNCCCn2ccnc2)cc1OC	-13.1%
Cc1ncc(CN(C)CC(O)c2cccc(C(F)(F)F)c2)s1 (configuration not stated)	54.7%
Cn1cnc2c1C(COCc1ccccc1)N(Cc1cccnc1)CC2 (configuration not stated)	36.7%
Cc1[nH]c2ccc(Cl)cc2c1CCNc1ncnc2c1CCNC2	52%
Cc1ccc(-c2nc(CN3CCc4c(ncn4C)C3)cs2)o1	-159%
